Test results as given in PubChem BioAssay (NCATS).
Where “and” joins values, the source holds several entries; their conditions need not be identical. Equal entries are not always repeated. Results filed as inconclusive are left out. Entries that show only a call come without a potency. A number with no mark means an inactive call. Calls of active or inactive are those of the source. Calls follow the shape of the dose curve; as a rule, active = well fitted curve in the direction sought with a large enough effect; inconclusive = small, poorly fitted or top-dose-only effect, or another doubt; inactive = no such curve, though single readings can be large; an effect the other way counts as inactive or inconclusive.

Legend:
[1] = target: Cytochrome P450 3A7 (Homo sapiens) (UniProt P24462); experiment: Cytochrome P450 family 3 subfamily A member 7 (CYP3A7) small molecule antagonists: luciferase biochemical qHTS assay (AID 1963596); also: nearly all actives have a fitted effect of over 40% in size
Sequence of Cytochrome P450 3A7 (Homo sapiens) (P24462 whole entry, looked up): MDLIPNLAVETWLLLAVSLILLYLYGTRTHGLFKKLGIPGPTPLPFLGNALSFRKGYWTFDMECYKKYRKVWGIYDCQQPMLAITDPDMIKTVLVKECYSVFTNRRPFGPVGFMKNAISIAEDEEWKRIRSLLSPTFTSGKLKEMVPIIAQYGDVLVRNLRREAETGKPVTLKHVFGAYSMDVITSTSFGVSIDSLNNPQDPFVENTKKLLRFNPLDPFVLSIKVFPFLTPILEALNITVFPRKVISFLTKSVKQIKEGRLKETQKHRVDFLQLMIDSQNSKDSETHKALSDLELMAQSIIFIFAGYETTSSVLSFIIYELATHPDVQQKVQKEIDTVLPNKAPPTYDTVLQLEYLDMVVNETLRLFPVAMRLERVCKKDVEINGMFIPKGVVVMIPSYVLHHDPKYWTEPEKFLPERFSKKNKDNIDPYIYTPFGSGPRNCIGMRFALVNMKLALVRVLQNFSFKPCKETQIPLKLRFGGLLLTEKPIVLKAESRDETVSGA
Summary of the method: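 Luminescence read-out (relative luminescence units) after 20 min with detection reagent, which stops the reaction. Enzyme, proluciferin substrate and compound preincubated 10 min, RT; NADPH regeneration system then started 1 h reaction. Ketoconazole as positive control.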

[2] = Viability qHTS for spleen associated tyrosine kinase inhibitor (SYKi) drug resistant MV4-11 cells (AID 1963824); also: nearly all actives have a fitted effect of over 35% in size
Summary of the method: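 SYK inhibitor-resistant MV4-11 AML cells, 500 per well, added to predispensed compounds and incubated 72 hr at 37 C, 5% CO2. Viability measured by CellTiter-Glo luminescence after 10 min at room temperature.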

[3] = Cellular viability qHTS for adrenocortical cancer (ACC) cell line SW-13 (AID 1963989); conditions: SW-13 ACC cells viability, CellTiter-Glo, 48 h; activity (max response): hits give low values; also: nearly all actives have a fitted effect of over 65% in size;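 as to activity (max response): cells grown in serum-free medium with ITS supplement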
Summary of the method: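 48 h treatment, SW-13 in ITS/DMEM serum-free; doses up to 46 uM; readout CellTiter-Glo luminescence; curve fit four-parameter logistic.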

[4] = Cellular viability qHTS for adrenocortical cancer (ACC) cell line NCI-H295R (AID 1963990); also: nearly all actives have a fitted effect of over 60% in size
Summary of the method: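 Compound titrations (up to 46 uM final) are applied to NCI-H295R cultures for 48 h at 37C. Viable cell number is estimated by CellTiter-Glo signal, normalised to DMSO and doxorubicin controls.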
Potency is read from the fitted curve at half-maximal effect.

SMILES	Potency [1]	Potency [2]	activity (max response) [3]	Potency [4]	Potency [3]
CC(=O)Nc1ccc(S(=O)(=O)Nc2cc(C)on2)cc1	inactive	inactive	11.6%	inactive	–
O=c1[nH]c(=O)n([C@H]2C[C@H](O)[C@@H](CO)O2)cc1I	inactive	5.25 µM (active)	-5.04% and -11.6%	inactive	–
Cc1ccnc(NS(=O)(=O)c2ccc(N)cc2)n1	inactive	inactive	8.12%	–	–
CCCC(=O)O[C@]1(C(=O)CO)CC[C@H]2[C@@H]3CCC4=CC(=O)CC[C@]4(C)[C@H]3[C@@H](O)C[C@@]21C	inactive	inactive	-3.14%	inactive	–
CN[C@@H](C)C(=O)N[C@H](C(=O)N1CCC[C@H]1c1nc(C(=O)c2ccc(F)cc2)cs1)C1CCCCC1	14100 nM (active)	1.05 µM (active)	-7.41%	inactive	–
CN1CCN(c2ccc(OC(F)(F)F)c(Nc3ncc4c(n3)-c3c(c(C(N)=O)nn3CCO)CC4)c2)CC1	inactive	20.6 nM (active) and 46.8 nM (active)	–	–	100 nM (active)
CC1CCc2cc(F)cc3c(=O)c(C(=O)O)cn1c23 (stereo not drawn)	inactive	6.68 µM (active)	5.01%	inactive	–
Cc1c(C(N)=O)cc([N+](=O)[O-])cc1[N+](=O)[O-]	inactive	inactive	-7.83%	–	–
CC1=NS(=O)(=O)c2cc(Cl)ccc2N1	inactive	inactive	8.23%	inactive	–
NC1CCN(c2cccc(Cl)n2)CC1	inactive	inactive	2.41%	inactive	–
CN1CCN(N)CC1	inactive	inactive	-3.26%	inactive	–
CC(=O)OC[C@H]1O[C@@H](OC(C)=O)[C@H](OC(C)=O)[C@@H]1OC(C)=O	inactive	inactive	10.4%	inactive	–
CCCCCCCCCCCCCC(=O)OC(C)C	inactive	inactive	6.54%	–	–
CCCc1ncc(C(=O)O)s1	inactive	inactive	8.93%	–	–
O=C(c1ccco1)N1CCNCC1	inactive	inactive	-4.62%	–	–
COCCc1ccc(OCC2CO2)cc1 (stereo not drawn)	inactive	inactive	-2.52%	inactive	–

SMILES	Potency [1]	Potency [2]	activity (max response) [3]	Potency [4]	Potency [3]
CNC(=O)c1c(I)c(NC(=O)CCCCC(=O)Nc2c(I)c(C(=O)O)c(I)c(C(=O)NC)c2I)c(I)c(C(=O)O)c1I	inactive	inactive	-7.54%	inactive	–
CCN(CC)CCNC(=O)c1ccc(NC(C)=O)cc1	inactive	inactive	-7.72%	inactive	–
NC(=O)CC[C@@H](N)C(=O)O	inactive	inactive	12.6%	–	–
Cn1cc(-c2cnn3c(N)c(Br)c([C@@H]4CCCNC4)nc23)cn1	inactive	731 nM (active) and 468 nM (active)	–	–	12600 nM (active)
Cc1cc(-c2cc(OC(=O)c3ccccc3)ccc2Cl)cc2nnc(Nc3ccc(OCCN4CCCC4)cc3)nc12	inactive	1.59 µM (active)	9.34%	inactive	–
CCCN(CCC)CCc1cccc2c1CC(=O)N2	inactive	inactive	8.18%	inactive	–
Cc1cc(NS(=O)(=O)c2ccc(N)cc2)nc(C)n1	inactive	inactive	9.61%	inactive	–
CCCOC(=O)c1ccccc1	inactive	inactive	11.8%	inactive	–
C[n+]1ccccc1/C=N/O	inactive	inactive	3.67%	inactive	–
Cc1c(F)cc2c(=O)c(C(=O)O)cn3c2c1CCC3C (stereo not drawn)	inactive	inactive	-2.48%	–	–
CC(=O)c1ccc(OCC(=O)N2CCCCC2)cc1	inactive	inactive	7.54%	inactive	–
O=C(O)CNC(=O)c1ccccc1	inactive	inactive	6.31%	–	–
NC(=O)CCCCC1CCSS1 (stereo not drawn)	inactive	inactive	9.98%	inactive	–
CNCCc1ccccn1	inactive	inactive	13.5%	inactive	–
O=C(CCCl)NCc1ccccc1	inactive	inactive	9.65%	inactive	–
CCOc1cc2ncc(C#N)c(Nc3ccc(F)c(Cl)c3)c2cc1NC(=O)/C=C/CN(C)C	inactive	0.235 µM (active)	–	3550 nM (active)	631 nM (active)
